Test results: the supplement of paper PMC13380429

Assays:
[1] = system: Vero E6 infected with SARS-CoV-2; assay: morphology score (similarity to uninfected cells); higher = more like uninfected cells; details: 24 h
[2] = system: Vero E6 infected with SARS-CoV-2; assay: SARS-CoV-2 infection rate relative to infected DMSO; higher = more infection, active = 60 or less; details: 24 h

For `OC[C@@H](O)[C@@H](O[C@@H]1O[C@H](CO)[C@H](O)[C@H](O)[C@H]1O)[C@H](O)[C@@H](O)CO` (10 µM), the morphology score [1] was -0.0894 and the SARS-CoV-2 infection rate [2] was 111% (inactive).
`Fc1ccc(Cn2c(NC3CCNCC3)nc3ccccc32)cc1` [tecastemizole] (10 µM) was tested, and the morphology score [1] was -0.00173 and the SARS-CoV-2 infection rate [2] was 111% (inactive).
For `O=C1CCC(N2C(=O)c3ccccc3C2=O)C(=O)N1` (centres undefined) [thalidomide] (10 µM), the morphology score [1] was -0.223 and the SARS-CoV-2 infection rate [2] was 104% (inactive).
With `NCC[C@H](O)C(=O)N[C@@H]1C[C@H](N)[C@@H](O[C@H]2O[C@H](CN)[C@@H](O)[C@H](O)[C@H]2O)[C@H](O)[C@H]1O[C@H]1O[C@H](CO)[C@@H](O)[C@H](N)[C@H]1O` [amikacin] (10 µM) the morphology score [1] was -0.122 and the SARS-CoV-2 infection rate [2] was 91% (inactive).
In the case of `N[C@@H](Cn1ccc(=O)n(Cc2ccccc2C(=O)O)c1=O)C(=O)O` (10 µM), the morphology score [1] is reported as 0.28 and the SARS-CoV-2 infection rate [2] is reported as 79% (inactive).
With `CN1CCN(C(=O)O[C@H]2c3nccnc3C(=O)N2c2ccc(Cl)cn2)CC1` (10 µM) the morphology score [1] was -0.0495 and the SARS-CoV-2 infection rate [2] was 108% (inactive).
`COc1ccc(CCC(=O)Nc2nc3ccc(Cl)cc3s2)cc1OC` (10 µM) was tested, and the morphology score [1] was 0.197 and the SARS-CoV-2 infection rate [2] was 100% (inactive).
For `Cn1c(=O)c2c(ncn2CC(O)CO)n(C)c1=O` (centres undefined) [dyphylline] (10 µM), the morphology score [1] was 0.0342 and the SARS-CoV-2 infection rate [2] was 96% (inactive).
With `NC1=N[C@@]2(c3cc(NC(=O)c4ccc(F)cn4)ccc3F)COC[C@H]2CS1` (10 µM) the morphology score [1] was 0.00208 and the SARS-CoV-2 infection rate [2] was 116% (inactive).
For `NCCC(O)(P(=O)(O)O)P(=O)(O)O` [pamidronate] (10 µM), the morphology score [1] was 0.09 and the SARS-CoV-2 infection rate [2] was 114% (inactive).
In the case of `Cc1ccc(C)c(Oc2ccncc2C(=O)N2CCN(C3CC3)c3ccccc32)c1` (10 µM), the morphology score [1] is reported as 0.133 and the SARS-CoV-2 infection rate [2] is reported as 108% (inactive).
For `CCOC(=O)C1=C(C)NC(c2ccccc2)=C(C(=O)OCc2ccc([N+](=O)[O-])cc2)[C@@H]1C#Cc1ccccc1` (10 µM), the morphology score [1] was 0.304 and the SARS-CoV-2 infection rate [2] was 89% (inactive).
For `Cc1c(NC(=O)c2cc3c(s2)CCCC3)cccc1-c1cn(C)c(=O)c(Nc2ccc(C3C(=O)N(C)CCN3C)cc2)n1` (stereo in doubt) (10 µM), the morphology score [1] was 0.45 and the SARS-CoV-2 infection rate [2] was 69% (inactive).
For `CC(C)(C)C(=O)Oc1ccc(S(=O)(=O)Nc2ccccc2C(=O)NCC(=O)O)cc1` [sivelestat] (10 µM), the morphology score [1] was 0.168 and the SARS-CoV-2 infection rate [2] was 95% (inactive).
In the case of `CC(C)C(N)C(=O)O` (stereo in doubt) [L-valine] (10 µM), the morphology score [1] is reported as 0.0236 and the SARS-CoV-2 infection rate [2] is reported as 109% (inactive).
With `CNC[C@@H]1CC[C@@H](N)[C@@H](O[C@H]2[C@H](O)[C@@H](O[C@H]3OC[C@](C)(O)[C@H](NC)[C@H]3O)[C@H](N)C[C@@H]2N)O1` [micronomicin] (10 µM) the morphology score [1] was 0.0697 and the SARS-CoV-2 infection rate [2] was 96% (inactive).
In the case of `Cc1cccc(NC(=O)CN2CCC(c3ccccn3)CC2)c1` (10 µM), the morphology score [1] is reported as -0.0959 and the SARS-CoV-2 infection rate [2] is reported as 108% (inactive).
For `CC(C)C[C@H](NC(=O)N1CCCCCC1)C(=O)N[C@H](Cc1cn(C)c2ccccc12)C(=O)N[C@H](Cc1ccccn1)C(=O)O` (10 µM), the morphology score [1] was 0.257 and the SARS-CoV-2 infection rate [2] was 100% (inactive).
`O=C(O)c1cc(=O)c2c(OCC(O)COc3cccc4oc(C(=O)O)cc(=O)c34)cccc2o1` [cromoglicic-acid] (10 µM) was tested, and the morphology score [1] was 0.204 and the SARS-CoV-2 infection rate [2] was 87% (inactive).
For `COC(=O)C1=C(C)NC(C)=C(C(=O)OC/C=C/c2ccccc2)C1c1cccc([N+](=O)[O-])c1` (centres undefined) [pranidipine] (10 µM), the morphology score [1] was -0.0636 and the SARS-CoV-2 infection rate [2] was 107% (inactive).
`CN(C)/N=N/c1[nH]cnc1C(N)=O` [dacarbazine] (10 µM) was tested, and the morphology score [1] was 0.135 and the SARS-CoV-2 infection rate [2] was 87% (inactive).
For `COc1cc(C(=O)NCc2ccc(OCCN(C)C)cc2)cc(OC)c1OC` [trimethobenzamide] (10 µM), the morphology score [1] was 0.00196 and the SARS-CoV-2 infection rate [2] was 110% (inactive).
In the case of `Cc1ccccc1-n1c(Cn2nc(-c3cccc(O)c3)c3c(N)ncnc32)nc2cccc(C)c2c1=O` (10 µM), the morphology score [1] is reported as 0.0603 and the SARS-CoV-2 infection rate [2] is reported as 126% (inactive).
For `COc1cc2c(Nc3ccc(NC(=O)c4ccccc4)cc3)ncnc2cc1OCCCN1CCOCC1` (10 µM), the morphology score [1] was -0.13 and the SARS-CoV-2 infection rate [2] was 108% (inactive).
With `COc1ccccc1S(=O)(=O)Nc1ccc2c(c1)CN(C)C(=O)N2` (0.833333 µM) the morphology score [1] was -0.0409 and the SARS-CoV-2 infection rate [2] was 108% (inactive).
In the case of `C/C(O)=C(\C#N)C(=O)Nc1ccc(C(F)(F)F)cc1` [teriflunomide] (10 µM), the morphology score [1] is reported as 0.0341 and the SARS-CoV-2 infection rate [2] is reported as 108% (inactive).
For `COc1ccccc1Oc1c(NS(=O)(=O)c2ccc(C)cn2)nc(-c2ccncc2)nc1OC` (10 µM), the morphology score [1] was 0.183 and the SARS-CoV-2 infection rate [2] was 85.5% (inactive).
